Measured values taken from PubChem BioAssay (Tox21).
Records with an inconclusive call do not appear. Activity calls are given as the source filed them. Unless noted, the call rests on the fitted dose curve; in most records, active means well fitted curve in the direction sought with a large enough effect in the repeat runs; inconclusive means weak or mixed curves; inactive means no such curve, though single readings can be large; an effect the other way counts as inactive or inconclusive.

Columns and labels:
[1] = qHTS assay to identify small molecule antagonists of the thyroid receptor (TR) signaling pathway (AID 743065); settings: GH3.TRE-Luc, T3-stimulated luciferase inhibition, 23.5 h; series mostly up to 70.3 µM; further: nearly all actives have a fitted effect of over 55% in size
Outline: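 GH3.TRE-Luc rat pituitary cells carrying two TR response elements driving luciferase were plated for 4 h, given compound plus 1 nM T3 (final), and incubated 23.5 h at 37 C. ONE-Glo luminescence measured reporter inhibition; CellTiter-Fluor fluorescence tracked cytotoxicity.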

[2] = system: thyroid hormone receptor (rat, GH3 cells); assay: qHTS assay to identify small molecule agonists of the thyroid receptor (TR) signaling pathway (AID 743066; calls by dose curve); settings: GH3.TRE-Luc cells, TR agonist luciferase, 24 h; series mostly up to 83.9 µM
[3] = biological target: Estrogen receptor (Homo sapiens) (UniProt P03372); assay: qHTS assay to identify small molecule antagonists of the estrogen receptor alpha (ER-alpha) signaling pathway (AID 743069; active means well fitted curve in the direction sought with a large enough effect in the signal ratio in the repeat runs, not every such curve was filed as active; the % refers to the signal ratio); settings: HEK293 ER-alpha-UAS-bla, beta-lactamase ratio, antagonist mode; series mostly up to 69.4 µM
Estrogen receptor (Homo sapiens), sequence (P03372 whole entry, looked up): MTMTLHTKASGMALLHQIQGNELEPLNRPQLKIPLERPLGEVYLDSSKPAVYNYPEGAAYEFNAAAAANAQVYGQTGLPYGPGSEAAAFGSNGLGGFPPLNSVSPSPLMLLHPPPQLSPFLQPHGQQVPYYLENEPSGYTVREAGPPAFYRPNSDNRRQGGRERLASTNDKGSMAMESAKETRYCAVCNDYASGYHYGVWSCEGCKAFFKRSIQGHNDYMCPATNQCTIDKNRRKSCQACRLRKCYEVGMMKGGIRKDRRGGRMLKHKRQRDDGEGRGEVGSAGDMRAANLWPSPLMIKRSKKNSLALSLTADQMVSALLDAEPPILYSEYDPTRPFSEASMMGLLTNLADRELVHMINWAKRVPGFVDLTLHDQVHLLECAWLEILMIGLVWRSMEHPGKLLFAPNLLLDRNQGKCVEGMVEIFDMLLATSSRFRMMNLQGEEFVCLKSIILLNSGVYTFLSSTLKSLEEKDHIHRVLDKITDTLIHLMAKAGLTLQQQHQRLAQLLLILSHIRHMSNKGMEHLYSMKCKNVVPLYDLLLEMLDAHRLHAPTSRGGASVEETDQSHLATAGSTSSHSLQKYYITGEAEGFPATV
Outline: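 Estradiol-stimulated ER-alpha-UAS-bla HEK293 cells, 18 hr compound exposure at 37C. LiveBLAzer B/G substrate, 2 hr RT, fluorescence read.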

[4] = qHTS assay to identify small molecule antagonists of the estrogen receptor alpha (ER-alpha) signaling pathway - cell viability counter screen (AID 743074; calls by dose curve;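 further: HEK293 cells carrying ER-alpha-UAS-bla reporter stimulated with 17beta-estradiol; nearly all actives have a fitted effect of over 45% in size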); settings: ERalpha-bla HEK293 viability, CellTiter-Glo luminescence, 18 h; series mostly up to 69.4 µM
[5] = biological target: Estrogen receptor (Homo sapiens) (UniProt P03372); assay: qHTS assay to identify small molecule agonists of the estrogen receptor alpha (ER-alpha) signaling pathway (AID 743075; calls by dose curve;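 further: HEK293 GripTite cells with ER-alpha and UAS-driven beta-lactamase reporter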); settings: HEK293 ER-alpha-UAS-bla, beta-lactamase FRET ratio, 18 h; series mostly up to 70.1 µM
[6] = biological target: Estrogen receptor (Homo sapiens) (UniProt P03372); assay: qHTS assay to identify small molecule agonists of the estrogen receptor alpha (ER-alpha) signaling pathway using the BG1 cell line (AID 743079); settings: BG1Luc4E2 cells, ERE-luciferase agonist, 22 h; series mostly up to 70.3 µM; further: nearly all actives have a fitted effect of over 20% in size
[7] = qHTS assay to identify small molecule antagonists of the estrogen receptor alpha (ER-alpha) signaling pathway using the BG1 cell line (AID 743080; calls by dose curve;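 further: BG1 cells stimulated with 17beta-estradiol alongside compound; nearly all actives have a fitted effect of over 25% in size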); settings: BG1Luc4E2 ERE-luciferase antagonist mode, luminescence; series mostly up to 70.3 µM
Outline: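 BG1-Luc-4E2 cells (endogenous full-length ER-alpha, 4xERE luciferase) hormone-starved 5 days in charcoal-stripped FBS, plated 4,000/well for 24 h, then compound plus 17beta-estradiol for 21.5 h at 37 C; ONE-Glo luminescence read.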

[8] = qHTS assay to identify small molecule antagonists of the estrogen receptor alpha (ER-alpha) signaling pathway using the BG1 cell line - cell viability counter screen (AID 743081); settings: BG1Luc4E2 viability, CellTiter-Fluor, 22 h; series mostly up to 70.3 µM;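 further: compound given together with 17beta-estradiol as the ER stimulus; nearly all actives have a fitted effect of over 45% in size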
Aromatase (Homo sapiens) = Aromatase (Homo sapiens) (UniProt P11511); assay: qHTS assay to identify aromatase inhibitors (AID 743083); settings: MCF-7 aro ERE, testosterone-driven ERE luciferase, 24 h; series mostly up to 70.3 µM; further: nearly all actives have a fitted effect of over 55% in size
Aromatase (Homo sapiens), sequence (P11511 whole entry, looked up): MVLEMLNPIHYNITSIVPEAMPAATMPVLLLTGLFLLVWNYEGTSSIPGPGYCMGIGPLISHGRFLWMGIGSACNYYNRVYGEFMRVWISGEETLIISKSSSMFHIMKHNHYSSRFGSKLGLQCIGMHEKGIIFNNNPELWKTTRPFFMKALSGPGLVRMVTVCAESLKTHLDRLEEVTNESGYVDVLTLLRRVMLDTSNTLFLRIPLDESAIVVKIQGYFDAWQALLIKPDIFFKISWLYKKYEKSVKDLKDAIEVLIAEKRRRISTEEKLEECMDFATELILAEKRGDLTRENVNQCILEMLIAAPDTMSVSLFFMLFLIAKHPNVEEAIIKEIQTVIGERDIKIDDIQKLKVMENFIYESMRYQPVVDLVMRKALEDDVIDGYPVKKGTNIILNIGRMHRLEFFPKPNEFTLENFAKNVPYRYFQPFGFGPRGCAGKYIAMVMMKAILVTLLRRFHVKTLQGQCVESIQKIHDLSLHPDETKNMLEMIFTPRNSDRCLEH

[9] = qHTS assay to identify aromatase inhibitors - cell viability counter screen (AID 743084); settings: MCF-7 aro ERE viability, CellTiter-Fluor, 24 h; series mostly up to 70.3 µM;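 further: cells stimulated with testosterone during compound exposure; nearly all actives have a fitted effect of over 55% in size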
[10] = qHTS assay to identify small molecule that activate the aryl hydrocarbon receptor (AhR) signaling pathway - cell viability counter screen (AID 743086); settings: HepG2-AhR-luc viability, CellTiter-Fluor, 24 h; series mostly up to 70.3 µM;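 further: HepG2 liver cells carrying the AhR DRE luciferase reporter; nearly all actives have a fitted effect of over 45% in size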
Outline: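 HepG2-AhR-luc (HG2L7.5c1) cells, 4000/well, were preincubated 5 h at 37C, exposed to compound in qHTS format for 24 hr at 37C, then given CellTiter-Fluor for 30 min; viability was read as fluorescence in the reporter wells.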

[11] = biological target: Peroxisome proliferator-activated receptor gamma (Homo sapiens) (UniProt P37231); assay: qHTS assay to identify small molecule agonists of the peroxisome proliferator-activated receptor gamma (PPARg) signaling pathway (AID 743094; active means well fitted activation curve with a large enough effect in the signal ratio in the repeat runs, not every such curve was filed as active; the % refers to the signal ratio); settings: HEK293H PPARg-UAS-bla, beta-lactamase FRET ratio, 17 h; series mostly up to 57 µM
Peroxisome proliferator-activated receptor gamma (Homo sapiens), sequence (P37231 whole entry, looked up): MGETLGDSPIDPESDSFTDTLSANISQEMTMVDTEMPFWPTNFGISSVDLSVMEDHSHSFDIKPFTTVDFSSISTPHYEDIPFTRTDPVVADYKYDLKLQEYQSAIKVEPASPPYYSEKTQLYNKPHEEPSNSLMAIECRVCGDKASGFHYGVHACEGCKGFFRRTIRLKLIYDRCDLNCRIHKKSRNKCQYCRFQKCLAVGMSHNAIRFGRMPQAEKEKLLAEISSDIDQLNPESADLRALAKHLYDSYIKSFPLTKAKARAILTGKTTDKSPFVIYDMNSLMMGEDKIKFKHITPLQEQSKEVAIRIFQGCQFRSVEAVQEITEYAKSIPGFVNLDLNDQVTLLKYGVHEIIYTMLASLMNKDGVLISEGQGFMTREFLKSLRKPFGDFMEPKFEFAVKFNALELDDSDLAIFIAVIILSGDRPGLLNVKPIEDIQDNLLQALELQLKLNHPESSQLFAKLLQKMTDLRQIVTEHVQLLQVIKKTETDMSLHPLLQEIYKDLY
Outline: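 Beta-lactamase FRET fluorescence was the read-out after a 1 h room-temperature substrate step, following 17 h compound treatment at 37C of HEK293H cells expressing a UAS-driven bla reporter responsive to PPARg.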

[12] = biological target: Peroxisome proliferator-activated receptor gamma (Homo sapiens) (UniProt P37231); assay: qHTS assay to identify small molecule antagonists of the peroxisome proliferator-activated receptor gamma (PPARg) signaling pathway (AID 743191; calls by dose curve; further: nearly all actives have a fitted effect of over 30% in size); settings: HEK293H PPARg-UAS-bla, beta-lactamase ratio, antagonist, 17 h; series mostly up to 62.6 µM
Outline: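 GeneBLAzer PPARg UAS-bla HEK293H cells carrying a UAS-driven beta-lactamase reporter were plated at 3000 cells/well, preincubated 5 h at 37C, then given compound for 17 h at 37C; LiveBLAzer B/G FRET substrate was read after 1 h at room temperature.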

[13] = qHTS assay to identify small molecule antagonists of the peroxisome proliferator-activated receptor gamma (PPARg) signaling pathway - cell viability counter screen (AID 743194); settings: PPARg-bla HEK293H viability, CellTiter-Glo luminescence, 17 h, co-treated with 50 nM rosiglitazone; series mostly up to 62.6 µM; further: nearly all actives have a fitted effect of over 55% in size
Outline: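 PPARg-UAS-bla HEK293H cells were plated, rested 5 h at 37 C, then treated with compounds plus rosiglitazone (50 nM final) for 17 h at 37 C; viability was then read by CellTiter-Glo luminescence after 30 min at room temperature.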

[14] = qHTS assay for small molecule agonists of the antioxidant response element (ARE) signaling pathway - cell viability counter screen (AID 743203; calls by dose curve; further: nearly all actives have a fitted effect of over 55% in size); settings: ARE-bla HepG2 viability, CellTiter-Glo luminescence, 16 h; series mostly up to 73.3 µM
Outline: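 HepG2 cells carrying ARE-driven beta-lactamase; 2,000 cells/well; 5 hrs plating; compound pinned from DMSO; 16 hrs 37C/5% CO2; CellTiter-Glo added; 30 min RT; luminescence.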

[15] = qHTS assay for small molecule activators of the heat shock response signaling pathway - cell viability counter screen (AID 743209); settings: HSE-bla HeLa viability, CellTiter-Glo luminescence, 5 h; series mostly up to 62.6 µM; further: nearly all actives have a fitted effect of over 50% in size
Outline: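 Luminescence from CellTiter-Glo, added after the beta-lactamase FRET read, gave the viability signal. Cells were HSE-bla HeLa treated with DMSO-dissolved compounds for 5 h at 37 C following overnight plating.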

[16] = qHTS assay to identify small molecule agonists of the peroxisome proliferator-activated receptor delta (PPARd) signaling pathway - cell viability counter screen (AID 743211); settings: PPARd-bla HEK293H viability, CellTiter-Glo luminescence, 17 h; series mostly up to 62.6 µM; further: nearly all actives have a fitted effect of over 55% in size
Outline: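 Read-out: CellTiter-Glo luminescence, 30 min RT, measured in the same wells as the beta-lactamase reporter. Cells: GeneBLAzer PPAR delta UAS-bla HEK293H, 3000 cells/well, compound exposure 17 h at 37C.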

[17] = qHTS assay for small molecule agonists of the antioxidant response element (ARE) signaling pathway (AID 743202; active means well fitted activation curve with a large enough effect in the signal ratio in the repeat runs, not every such curve was filed as active; the % refers to the signal ratio); settings: HepG2 ARE-bla reporter, beta-lactamase FRET, 16 h; series mostly up to 73.3 µM
Outline: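 Compounds delivered in DMSO to ARE-bla HepG2 cells (2,000 cells/well, pre-incubated 5 h) and left 16 h at 37 C. LiveBLAzer B/G FRET substrate then added for 2 h at RT before fluorescence reading.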

[18] = qHTS assay for small molecule activators of the heat shock response signaling pathway (AID 743210; active means well fitted activation curve with a large enough effect in the signal ratio in the repeat runs, with a control signal flat, not every such curve was filed as active; the % refers to the signal ratio;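 further: HeLa cells with beta-lactamase reporter driven by heat shock elements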); settings: HeLa HSE-bla reporter, beta-lactamase ratio, 5 h; series mostly up to 62.6 µM
Outline: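 Reporter gene assay: HeLa cells stably bearing an HSE-bla construct, compound treatment 5 h at 37 C, LiveBLAzer substrate 2.5 h at RT, fluorescence intensity.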

[19] = biological target: Aryl hydrocarbon receptor (Homo sapiens) (UniProt P35869); assay: qHTS assay to identify small molecule that activate the aryl hydrocarbon receptor (AhR) signaling pathway (AID 743085); settings: HepG2 AhR-luc (HG2L7.5c1), luciferase, 24 h; series mostly up to 70.3 µM;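 further: HG2L7.5c1 human HepG2 liver cells with stably integrated DRE-driven firefly reporter; nearly all actives have a fitted effect of over 15% in size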
Aryl hydrocarbon receptor (Homo sapiens), sequence (P35869 whole entry, looked up): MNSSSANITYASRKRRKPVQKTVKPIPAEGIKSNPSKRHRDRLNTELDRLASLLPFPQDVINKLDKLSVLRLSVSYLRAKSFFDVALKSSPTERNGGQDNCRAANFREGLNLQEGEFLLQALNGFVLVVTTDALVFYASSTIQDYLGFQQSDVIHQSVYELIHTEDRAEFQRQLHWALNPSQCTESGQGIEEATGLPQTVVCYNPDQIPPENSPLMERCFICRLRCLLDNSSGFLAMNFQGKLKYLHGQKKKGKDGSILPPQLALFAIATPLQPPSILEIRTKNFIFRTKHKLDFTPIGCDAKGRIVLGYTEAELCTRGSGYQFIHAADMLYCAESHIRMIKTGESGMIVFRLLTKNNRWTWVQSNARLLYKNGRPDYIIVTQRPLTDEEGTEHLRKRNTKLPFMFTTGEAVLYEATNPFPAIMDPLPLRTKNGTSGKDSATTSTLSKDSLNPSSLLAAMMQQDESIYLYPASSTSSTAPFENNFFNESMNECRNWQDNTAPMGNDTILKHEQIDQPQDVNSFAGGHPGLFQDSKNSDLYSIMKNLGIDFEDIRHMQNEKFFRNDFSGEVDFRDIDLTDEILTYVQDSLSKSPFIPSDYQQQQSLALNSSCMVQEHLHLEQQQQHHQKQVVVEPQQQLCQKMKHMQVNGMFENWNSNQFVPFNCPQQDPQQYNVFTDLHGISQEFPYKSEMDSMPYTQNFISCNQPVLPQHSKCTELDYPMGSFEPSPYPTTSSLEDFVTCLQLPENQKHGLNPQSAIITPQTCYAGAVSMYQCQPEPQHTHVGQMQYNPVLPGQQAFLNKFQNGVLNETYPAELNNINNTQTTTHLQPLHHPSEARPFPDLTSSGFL
Outline: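 Luminescence read-out: ONE-Glo reagent, 30 min at room temperature, in HG2L7.5c1 HepG2 reporter cells treated 24 h at 37C. Viability was measured beforehand by CellTiter-Fluor fluorescence after 30 min at 37C.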

Measured: Potency

CCC(=O)c1c(O)cc(O)cc1O
not listed: [17] | [18] | [19]
inactive: all other assays above

CC1(C)[C@H]2CC[C@](C)(C2)[C@H]1O
not listed: [19]
inactive: all other assays above

CCCCCCCCCCCCCCC(=O)NC(CO)CCCCCCCCCCCCCC (configuration not stated)
not listed: [19]
inactive: all other assays above

Cc1c(NC(=O)c2cccnc2)c(=O)n(-c2ccccc2)n1C
not listed: [13] | [14] | [19]
inactive: all other assays above

OC1OCCOC1O (configuration not stated)
not listed: [11] | [12]
inactive: all other assays above

CC1(C)Oc2ccc(C#N)cc2[C@@H](N2CCCC2=O)[C@@H]1O
not listed: [10] | [14]
inactive: all other assays above

O=C[O][Al]([O]C=O)[O]C=O
not listed: [11] | [12] | [13]
inactive: all other assays above

CCCCCCCCCCCCCCCCCCOCCO
not listed: [10]
inactive: all other assays above

C=CCCCCCCCCC(=O)OCCCC
not listed: [12] | [17] | [18]
inactive: all other assays above

N#CCC(=O)NN
not listed: [10] | [14] | [17] | [18]
inactive: all other assays above

CCO[Si](CC)(OCC)OCC
not listed: [11] | [12] | [14] | [18]
inactive: all other assays above

C/C(CC(C)C)=N\O
not listed: [11] | [12] | [13] | [18]
inactive: all other assays above

CO[C@@]1(NC(=O)Cc2cccs2)C(=O)N2C(C(=O)O)=C(COC(N)=O)CS[C@@H]21
not listed: [10] | [13]
inactive: all other assays above

C=CC/C=C/C
not listed: [6] | [12] | [13] | [19]
inactive: all other assays above

CC12CCC(C1)C(C)(C)C2O (configuration not stated)
not listed: [10] | [13] | [17] | [19]
inactive: all other assays above

CCOc1cccc(N)c1
not listed: [11] | [19]
inactive: all other assays above
